We go through 16 molecules from PubChem BioAssay (EPA / NIEHS).

Records with an inconclusive call do not appear. Activity calls are given as the source filed them. How the source made its calls: active means hit-call score of the fitted dose curve at least 0.9, where 1 is the maximum; inconclusive means response in the unintended direction; inactive means score below 0.9.

In assay [1] the target is Cellular tumor antigen p53 (Homo sapiens) (UniProt P04637). Briefly: TOX21_p53_BLA_p4_ratio: Tox21 HCT-116 p53 Agonism Beta-lactamase Assay, Ratio, Phase 4 (AID 2283601). In short, it runs like this: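 Signal is the blue/green (460nm/530nm) ratio of cleaved versus uncleaved CCF4-AM substrate, read after 2 h substrate loading. Cells were HCT116 carrying the p53-responsive beta-lactamase reporter, dosed 16 h at 37C, 5% CO2; CellTiter-Glo measured in parallel.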

The nature of assay [2]: Tanguay_ZF_120hpf_MORT_legacy: (Legacy) Oregon State University Tanguay Lab 120 Hour Post-fertilization zebrafish Assay for Mortality (AID 2283633). In short, it runs like this: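 Dechorionated Tropical 5D wild-type zebrafish embryos, one per well from 6 hpf, were statically exposed at 28C in the dark until 120 hpf (0.64% DMSO final). Mortality was scored as present/absent by brightfield microscopy, fitted positively versus DMSO.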

Assay [3] can be described thus: Tanguay_ZF_120hpf_YSE_legacy: (Legacy) Oregon State University Tanguay Lab 120 Hour Post-fertilization zebrafish Assay for Yolk Sac Edema (AID 2283634). In short, it runs like this:
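Tropical 5D wild-type embryos, dechorionated with pronase at 4 hpf, were exposed singly from 6 hpf to 120 hpf under static, sealed, dark conditions at 28C with 0.64% DMSO final. Yolk sac edema was scored present/absent by brightfield microscopy.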

Assay [4] is described as follows: Tanguay_ZF_120hpf_EYE_legacy: (Legacy) Oregon State University Tanguay Lab 120 Hour Post-fertilization zebrafish Assay for Eye Malformation (AID 2283636). The gist of the method: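 Read-out is binary presence or absence of eye malformation, scored by brightfield microscopy at 120 hpf. Single larvae were exposed from 6 hpf in embryo medium containing 0.64% DMSO, with DMSO as baseline.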

A short description of assay [5]: Tanguay_ZF_120hpf_SNOU_legacy: (Legacy) Oregon State University Tanguay Lab 120 Hour Post-fertilization zebrafish Assay for Snout Malformation (AID 2283637). The gist of the method: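 Snout malformation read as a yes/no call on brightfield images of 120 hpf larvae (Tropical 5D strain). Static exposure began at 6 hpf on dechorionated embryos in 0.64% DMSO, with gain of signal analysed versus DMSO controls.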

The nature of assay [6]: Tanguay_ZF_120hpf_JAW_legacy: (Legacy) Oregon State University Tanguay Lab 120 Hour Post-fertilization zebrafish Assay for Jaw Malformation (AID 2283638). In short, it runs like this:
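Tropical 5D wild-type embryos, dechorionated with pronase at 4 hpf, were placed singly per well at 6 hpf and statically exposed at 28C until 120 hpf (0.64% DMSO final). Jaw malformation scored as present/absent by brightfield microscopy at 120 hpf, analyzed relative to DMSO.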

Assay [7] can be described thus: Tanguay_ZF_120hpf_PE_legacy: (Legacy) Oregon State University Tanguay Lab 120 Hour Post-fertilization zebrafish Assay for Pericardial Edema (AID 2283640). In short, it runs like this: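 Tropical 5D wild-type zebrafish embryos were exposed statically to 120 hpf at 28C, sealed and foil-covered, in 0.64% DMSO final. Pericardial edema was scored present/absent by brightfield microscopy; dead embryos were not scored.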

Assay [8] in a line: Tanguay_ZF_120hpf_BRAI_legacy: (Legacy) Oregon State University Tanguay Lab 120 Hour Post-fertilization zebrafish Assay for Brain Malformation (AID 2283641). The gist of the method: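 Tropical 5D wild-type zebrafish embryos were exposed statically in sealed, foil-covered plates at 28C until 120 hpf, with 0.64% (vol/vol) final DMSO. Brain malformation was scored present/absent by brightfield microscopy, relative to DMSO baseline.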

Assay [9] is described as follows: Tanguay_ZF_120hpf_SOMI_legacy: (Legacy) Oregon State University Tanguay Lab 120 Hour Post-fertilization zebrafish Assay for Somite Malformation (AID 2283647). In short, it runs like this:
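Tropical 5D wild-type zebrafish embryos, dechorionated with pronase at 4 hpf, were placed singly at 6 hpf and statically exposed until 120 hpf at 28C in 0.64% DMSO. Somite malformation was scored present/absent by brightfield microscopy versus DMSO.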

Assay [10] in a line: Tanguay_ZF_120hpf_PFIN_legacy: (Legacy) Oregon State University Tanguay Lab 120 Hour Post-fertilization zebrafish Assay for Pectoral Fin Malformation (AID 2283648).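 Further: each larva judged yes or no for fin defect by brightfield with dead larvae skipped.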 The gist of the method: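 5D WT zebrafish; pronase dechorionation 4 hpf; 1 embryo/well at 6 hpf; static exposure to 120 hpf, 28C, sealed, foil-covered; final DMSO 0.64% v/v; 5 uM trimethyltin chloride positive control; fin defect scored yes/no.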

Assay [11] can be described thus: Tanguay_ZF_120hpf_PIG_legacy: (Legacy) Oregon State University Tanguay Lab 120 Hour Post-fertilization zebrafish Assay for Pigmentation Malformation (AID 2283650). The gist of the method:
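Pronase dechorionation at 4 hpf; embryos plated at 6 hpf, one per well; static exposure, sealed and foil-covered, 28C, to 120 hpf; pigmentation read by brightfield, binary; DMSO 0.64% baseline, 5uM trimethyltin chloride positive control.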

Assay [12] in a line: Tanguay_ZF_120hpf_SWIM_legacy: (Legacy) Oregon State University Tanguay Lab 120 Hour Post-fertilization zebrafish Assay for Swim Bladder Malformation (AID 2283654).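 Further: swim bladder malformation in each larva scored yes or no under brightfield.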 In short, it runs like this: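 Embryos lacking chorions were exposed individually and statically to test chemical from 6 to 120 hpf at 28C, with 0.64% DMSO as vehicle. At 120 hpf, swim bladder malformation was recorded as present or absent by brightfield microscopy.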

A short description of assay [13]: Tanguay_ZF_120hpf_TRUN_legacy: (Legacy) Oregon State University Tanguay Lab 120 Hour Post-fertilization zebrafish Assay for Truncated Body (AID 2283655). The gist of the method:
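Tropical 5D wild-type embryos, dechorionated with pronase at 4 hpf, were placed singly in wells at 6 hpf and statically exposed at 28C until 120 hpf, final DMSO 0.64%. Truncated body was scored present/absent by brightfield microscopy.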

Assay [14] is described as follows: Tanguay_ZF_120hpf_AXIS_legacy: (Legacy) Oregon State University Tanguay Lab 120 Hour Post-fertilization zebrafish Assay for Body Axis Malformation (AID 2283635). In short, it runs like this:
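Tropical 5D wild-type zebrafish embryos, dechorionated with pronase at 4 hpf, were placed singly in wells at 6 hpf and exposed statically to test chemical (0.64% DMSO final) at 28C until 120 hpf, then scored by brightfield for body axis defects.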

Assay [15] is described as follows: Tanguay_ZF_120hpf_OTIC_legacy: (Legacy) Oregon State University Tanguay Lab 120 Hour Post-fertilization zebrafish Assay for Otic Vesicle Malformation (AID 2283639). The gist of the method:
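Tropical 5D wild-type zebrafish embryos were exposed statically in sealed, foil-covered plates at 28C until 120 hpf, with 0.64% (vol/vol) DMSO final. Otic vesicle malformation was scored present/absent by brightfield microscopy, with DMSO as baseline.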

For assay [16], the system named is Thyroperoxidase (TPO), gene 54314. Briefly: CCTE_Simmons_AUR_rTPO: CCTE's Amplex UltraRed Assay for Thyroperoxidase (TPO) Inhibition, Simmons Lab (AID 2283662).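 Further: potency for loss of signal meaning inhibition of peroxidase activity.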 In short, it runs like this: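 Rat thyroid microsomes (5 ug protein) were incubated with test compound (8 concentrations, 5 nM–87.5 uM final, 0.5% DMSO), 25 uM Amplex UltraRed and 300 uM H2O2 in 200 mM phosphate buffer for 30 min at 37C in the dark; fluorescence read at 544/590 nm.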

Sequence of Cellular tumor antigen p53 (Homo sapiens) (P04637 whole entry, looked up): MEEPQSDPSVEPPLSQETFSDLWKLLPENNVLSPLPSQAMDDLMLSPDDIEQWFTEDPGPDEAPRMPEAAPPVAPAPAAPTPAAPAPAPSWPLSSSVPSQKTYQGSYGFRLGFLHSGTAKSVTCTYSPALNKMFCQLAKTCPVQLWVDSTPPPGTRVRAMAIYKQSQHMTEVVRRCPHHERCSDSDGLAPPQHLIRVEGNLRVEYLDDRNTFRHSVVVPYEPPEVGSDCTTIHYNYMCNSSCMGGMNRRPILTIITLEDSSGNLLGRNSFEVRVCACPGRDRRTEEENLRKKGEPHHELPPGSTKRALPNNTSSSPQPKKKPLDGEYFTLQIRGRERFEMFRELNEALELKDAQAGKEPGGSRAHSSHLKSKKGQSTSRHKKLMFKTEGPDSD

On to `CCOc1ccc(C(C)(C)COCc2cccc(Oc3ccccc3)c2)cc1`, for which the outcome in assay [1], in assay [2], in assay [3], in assay [4], in assay [5] and in assay [6] was inactive. Besides, the outcome in [7], in assay [8], in [9], in assay [10], in assay [11] and in assay [12] was inactive. Besides, the molecule was classed as inactive in assay [13].
On to `c1ccc(OP(Oc2ccccc2)Oc2ccccc2)cc1`, for which the call in assay [2], in assay [3], in assay [14], in [4], in assay [5] and in assay [6] was inactive. For the same molecule, the molecule was classed as inactive in assay [15], in assay [7], in assay [8], in assay [9], in assay [10] and in [11]. Further, the outcome in assay [12] and in [13] was inactive. Moreover, the AC50 in [16] is 8.68 µM (active).
For the molecule `Cc1ccc([N+](=O)[O-])cc1C`, the molecule was classed as inactive in [2], in assay [3], in assay [14], in assay [4], in assay [5] and in assay [6]. Also, the call in assay [15], in [7], in assay [8], in assay [10], in assay [11] and in [13] was inactive.
For `O=[N+]([O-])c1ccc(Cl)c(Cl)c1`, the molecule was called inactive in assay [2], in assay [3], in [14], in assay [4], in assay [5] and in [6]. In addition, the outcome in assay [15], in assay [7], in assay [8], in [9], in assay [10] and in assay [11] was inactive. For the same molecule, the call in assay [13] was inactive.
Consider `O=S1(=O)OCC2C(CO1)C1(Cl)C(Cl)=C(Cl)C2(Cl)C1(Cl)Cl` (centres undefined), for which the outcome in assay [1] was inactive. Further, the AC50 in [16] was 2.41 µM (active).
On to `CCCCN(CC)C(=O)SCCC`, for which, in [1], the result was inactive. The AC50 in assay [16] was 6.35 µM (active).
As for `CCOS(=O)(=O)OCC`, the result in [1], in assay [2], in [3], in assay [14], in assay [4] and in assay [5] was inactive. For the same molecule, the molecule was called inactive in assay [6], in assay [15], in assay [7], in [8], in assay [9] and in [10]. In addition, the molecule was called inactive in assay [12] and in [13].
Turning to `CCCCN(CCCC)SN(C)C(=O)Oc1cccc2c1OC(C)(C)C2`, the molecule was called inactive in assay [2], in assay [3], in assay [14], in assay [5], in [6] and in assay [15]. In addition, the result in [8], in assay [9], in assay [10], in assay [11], in assay [12] and in assay [13] was inactive.
Consider `CCCCc1ccc(O)cc1`, for which the outcome in assay [1] was inactive. Also, in assay [16], the AC50 is 0.51 µM (active).
Regarding `CCOP(=S)(Oc1ccc([N+](=O)[O-])cc1)c1ccccc1` (centres undefined), the molecule was classed as inactive in assay [2], in assay [14], in assay [4], in [5], in [6] and in [15]. For the same molecule, the outcome in assay [7], in [8], in [9], in assay [10], in assay [12] and in [13] was inactive. Further, the AC50 in [16] is 10.2 µM (active).
For `CCCCN(CCCC)N=O`, the outcome in assay [1], in [2], in assay [3], in assay [14], in assay [4] and in [5] was inactive. For the same molecule, the molecule was classed as inactive in assay [6], in assay [7], in assay [8], in assay [9], in assay [10] and in assay [12]. In addition, the result in [13] was inactive.
For `CCCCc1ccccc1`, the molecule was classed as inactive in assay [2], in assay [3], in assay [14], in assay [4], in assay [5] and in assay [6]. Further, the outcome in [15], in assay [7], in assay [8], in [9], in [10] and in assay [11] was inactive. The molecule was classed as inactive in [12] and in assay [13].
Take `c1nc[nH]n1`: the result in [1], in assay [5], in assay [15], in assay [8], in assay [9] and in [11] was inactive.
For `CCCN(CCC)c1c([N+](=O)[O-])cc(C(C)C)cc1[N+](=O)[O-]`, the molecule was called inactive in [2], in assay [3], in assay [5], in [7], in assay [8] and in [9]. Moreover, the molecule was classed as inactive in assay [10], in assay [12] and in assay [13].
For `Nc1ccc(Cl)cc1`, the result in assay [1], in [2], in assay [14], in assay [4], in assay [5] and in assay [6] was inactive. In addition, the molecule was called inactive in [15], in [7], in assay [8], in [9], in [11] and in [12]. In addition, the AC50 in assay [16] is 0.315 µM (active).
Consider `O=S(=O)(c1ccc(O)cc1)c1ccc(O)cc1`, for which, in [16], the AC50 is 32 µM (active).

By AC50 is commonly meant the concentration at which the activity in the assay is half-maximal.
